Reference: PubChem BioAssay (EPA / NIEHS)
Records with an inconclusive call do not appear. The source made the active and inactive calls. How the source made its calls, unless noted: active means hit-call score of the fitted dose curve at least 0.9, where 1 is the maximum; inactive means score below 0.9.

What was measured:
[1] = ACEA_ER_80hr: ACEA Biosciences xCELLigence Real-Time Cell Analysis on Estrogen Receptor Agonism for Proliferation (AID 2282667; active means hit-call score of the fitted dose curve at least 0.9, where 1 is the maximum); details: T47D proliferation, impedance (xCELLigence), 80 h
How it was run: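 Estrogen-driven proliferation is captured as electrode impedance in T47D cells 80 h after compound addition. Test articles ran at 8 concentrations, 1:4 dilutions from 100 uM final, in two replicate plates.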

[2] = APR_HepG2_p53Act_1hr: Apredica 1-hour HepG2 Assay for p53 Activation (AID 2282671); details: high-content imaging, actives raise or lower the signal
How it was run: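 After 1 h exposure (0.39–200 uM, 0.5% DMSO final, duplicates), fixed HepG2 cells were labelled with anti-p53 antibody plus Hoechst nuclear stain. Fluorescence quantified by automated 20x imaging; changes fitted in both directions against DMSO.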

[3] = APR_HepG2_MitoticArrest_1hr: Apredica 1-hour HepG2 Assay for Mitotic Arrest (AID 2282672); details: high-content imaging, actives raise or lower the signal
How it was run: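 Ten-point concentration series (0.39 to 200 uM, duplicates, 0.5% v/v DMSO) applied to human HepG2 liver cells for 1 hr. High-content imaging of phospho-histone H3 and Hoechst-stained nuclei after fixation and permeabilization; DMSO-normalised bidirectional fit.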

[4] = APR_HepG2_P-H2AX_1hr: Apredica 1-hour HepG2 Assay for H2AX Phosphorylation (AID 2282673); details: high-content imaging, actives raise or lower the signal
How it was run: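 Phospho-H2A.x immunofluorescence (1:200, FITC secondary) plus Hoechst nuclear stain, quantified by high-content imaging in HepG2 after 1 hr compound exposure. Ten concentrations, 0.39 to 200 uM, in duplicate with 0.5% DMSO; fit both directions against DMSO.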

[5] = APR_HepG2_MitoMembPot_1hr: Apredica 1-hour HepG2 Assay for Mitochondrial Membrane Potential (AID 2282675); details: imaging, actives raise or lower the signal
How it was run: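 Mitochondrial membrane potential read as MitoTracker Red CMXRos intensity by automated imaging of fixed HepG2 cells. Dye at 250 nM for 30 min pre-fixation; compounds 0.39 to 200 uM for 1 hour, duplicate wells, 0.5% DMSO.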

[6] = APR_HepG2_CellCycleArrest_24hr: Apredica 24-hour HepG2 Assay for Cell Cycle Arrest (AID 2282905); details: imaging, actives raise or lower the signal;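 further: cell cycle arrest scored as ratio of 2N to 4N nuclear DNA content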
How it was run: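 Step one: dose HepG2 with test compounds, 0.39–200 uM, 0.5% DMSO, 24 hr. Step two: fix, permeabilize, stain nuclei with Hoechst 33342. Step three: image six fields per well at 20x, quantify DNA content, fit bidirectionally relative to DMSO.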

[7] = APR_HepG2_StressKinase_1hr: Apredica 1-hour HepG2 Assay for Stress Kinase (AID 2282906); details: HepG2 stress kinase (phospho-c-Jun) imaging, actives raise or lower the signal
How it was run: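 High-content imaging of phospho-c-Jun immunostaining (with Hoechst nuclear identification) after a 1 h exposure of HepG2 cells to 10 concentrations from 0.39 to 200 uM, final DMSO 0.5%. Fitted bidirectionally against DMSO.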

[8] = APR_HepG2_NuclearSize_24hr: Apredica 24-hour HepG2 Assay for Nuclear Size (AID 2282907); details: high-content imaging, actives raise or lower the signal
How it was run: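 After fixation and permeabilization, 24-hr-treated HepG2 cells were stained with Hoechst 33342 and imaged on an ArrayScan (20x). Doses spanned 0.39–200 uM in duplicate. Nuclear diameter changes in either direction were fitted relative to 0.5% DMSO controls.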

[9] = APR_HepG2_CellLoss_24hr: Apredica 24-hour HepG2 Assay for Cell Loss (AID 2282908); details: high-content imaging
How it was run: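 Duplicate wells received compound at ten concentrations (0.39–200 uM; final DMSO 0.5% v/v). After fixation with formaldehyde, nuclei stained with Hoechst 33342 were imaged at 20x. Loss or gain of cell count was fitted relative to DMSO controls.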

[10] = APR_HepG2_MicrotubuleCSK_24hr: Apredica 24-hour HepG2 Assay for Microtubule CSK Stabilty (AID 2282909); details: HepG2 microtubule cytoskeleton imaging, actives raise or lower the signal
How it was run: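 Microtubule stability is scored from tubulin immunofluorescence in fixed HepG2 cells imaged at 20x. Cells receive ten compound concentrations up to 200 uM for 24 h; taxol and DMSO serve as positive and negative controls.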

[11] = APR_HepG2_MitoticArrest_24hr: Apredica 24-hour HepG2 Assay for Mitotic Arrest (AID 2282910); details: high-content imaging, actives raise or lower the signal
How it was run: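 HepG2, 24 hr dosing, 0.39–200 uM, 0.5% DMSO final. Formaldehyde-fixed, Triton-permeabilised, anti-phospho-histone H3 plus Hoechst. ArrayScan imaging at 20x; bidirectional fit vs DMSO baseline.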

[12] = APR_HepG2_MitoMembPot_24hr: Apredica 24-hour HepG2 Assay for Mitochondrial Membrane Potential (AID 2282911); details: imaging, actives raise or lower the signal
How it was run: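 Mitochondrial dye uptake (MitoTracker Red CMXRos, 250 nM, 30 min pre-fixation) in HepG2 after 24 hr compound exposure, 0.39–200 uM; ArrayScan images at 20x, activity fitted in both directions relative to DMSO.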

[13] = APR_HepG2_MitoMass_24hr: Apredica 24-hour HepG2 Assay for Mitochondrial Mass (AID 2282912); details: high-content imaging, actives raise or lower the signal
How it was run: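 Readout: fluorescence of MitoTracker Red CMXRos (250 nM, added 30 min pre-fixation) in fixed HepG2 cells imaged by HCS. Exposure lasted 24 hr at 0.39–200 uM; increases and decreases were both fitted relative to DMSO.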

[14] = APR_HepG2_p53Act_24hr: Apredica 24-hour HepG2 Assay for p53 Activation (AID 2282913); details: high-content imaging, actives raise or lower the signal;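 further: p53 protein immunofluorescence averaged per cell in HepG2 with Hoechst nuclei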
How it was run: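 Following 24 hr dosing of HepG2 at 0.39–200 uM, the cells undergo formaldehyde fixation, Triton permeabilization and multiplexed antibody labeling that includes p53 (Cy5). Signal from the imaging is referenced to DMSO solvent controls.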

[15] = APR_HepG2_CellCycleArrest_72hr: Apredica 72-hour HepG2 Assay for Cell Cycle Arrest (AID 2282914); details: high-content imaging, actives raise or lower the signal
How it was run: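 Using multiplexed high-content imaging, HepG2 nuclei stained with Hoechst 33342 (2 ug/mL) were analysed for DNA content after fixation and permeabilization. Treatment lasted 72 hr across 0.39–200 uM in duplicate with final DMSO 0.5% v/v; DMSO served as negative control.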

[16] = APR_HepG2_CellLoss_1hr: Apredica 1-hour HepG2 Assay for Cell Loss (AID 2282668); details: high-content imaging;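 further: curves fitted both ways against DMSO so gain or loss of cells counts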
How it was run: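 Cell number comes from high-content imaging of Hoechst-labelled nuclei in fixed HepG2 cells. Cells were exposed for 1 h to ten concentrations from 0.39 to 200 uM in 0.5% DMSO. Gain or loss was fitted against DMSO controls.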

[17] = APR_HepG2_MicrotubuleCSK_1hr: Apredica 1-hour HepG2 Assay for Microtubule CSK Stabilty (AID 2282669); details: HepG2 microtubule cytoskeleton imaging, actives raise or lower the signal
How it was run: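 Alpha-tubulin immunofluorescence, imaged by automated high-content microscopy with Hoechst nuclear segmentation, measured cytoskeletal change after 1 h dosing of HepG2 at 0.39–200 uM in 0.5% DMSO. Activity fitted in both directions relative to DMSO.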

[18] = APR_HepG2_MitoMass_1hr: Apredica 1-hour HepG2 Assay for Mitochondrial Mass (AID 2282674); details: high-content imaging, actives raise or lower the signal
How it was run: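 Mitochondrial mass is taken from MitoTracker Red CMXRos (250 nM, 30 min, pre-fixation) fluorescence imaged at 20x in HepG2 cells. Exposure lasted 1 hr across ten concentrations, 0.39 to 200 uM, 0.5% DMSO; DMSO baseline, bidirectional fitting.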

Measured: outcome

CCOP(=S)(OCC)Oc1nc(Cl)n(C(C)C)n1
not listed: [16] | [17] | [18]
inactive: all other assays above

CSC(=O)c1c(C(F)F)nc(C(F)(F)F)c(C(=O)SC)c1CC(C)C
not listed: [1] | [16] | [17] | [18]
inactive: all other assays above

CS(=O)(=O)c1cc(C(F)(F)F)ccc1C(=O)c1cnoc1C1CC1
not listed: [1] | [11] | [17] | [18]
inactive: all other assays above

O=c1n(Cl)c(=O)n(Cl)c(=O)n1Cl
not listed: [1] | [11] | [16] | [17] | [18]
inactive: all other assays above

CCOC(=O)C(C)OC(=O)c1cc(Oc2ccc(C(F)(F)F)cc2Cl)ccc1[N+](=O)[O-] (configuration not stated)
not listed: [11] | [16]
inactive: all other assays above
